The text below walks through data of PubChem BioAssay AID652040 (Broad Institute, 2013).

Measured potencies and affinities stand elsewhere. Calls of active or inactive are those of the source.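 Rule for the calls: active = falling luciferase signal whose fitted half-maximal concentration is at most twice the top tested dose; inconclusive = flat inhibition between 30 and 70% or a poor curve fit; inactive = the rest.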

The assay in a line: off-target signal loss in HeLa-CEM21 co-culture – HeLa F-luc CTL cells, cherry-picked, counter-screen for HIV-1 Env fusion inhibitor project, dose response (AID 652040).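 Note: 0% = median of neutral control wells and -100% = doxycycline 40 µg/mL wells; more negative values mean stronger loss of luciferase signal.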 To be noted: HeLa-F-luc CTL cells with CEM21, firefly luciferase counterscreen; series mostly up to 35 µM. (In general: Counterscreens check selectivity or assay interference.)
Take `Cn1cc(S(=O)(=O)N2CCOCC2)cc1C(=O)Nc1cccc(Cl)c1`: the compound was called inactive.

Regarding `O=C(NCCCN1CCc2ccccc2C1)Nc1ccc(Cl)cc1`, the compound was called inactive.

For the compound `N#Cc1ccc(CSc2nnc(COc3ccccc3)n2-c2ccccc2)cc1`, the compound was called inactive.

Consider `CC(C)CN(C(=O)c1ccc(S(=O)(=O)N2CCCCC2)cc1)C1CCS(=O)(=O)C1` (centres undefined), for which the compound was called inactive.

In the case of `CCn1ncc(C2=NOC(C(=O)Nc3ccc(C)cc3)C2)c1C` (centres undefined), the compound was called inactive.

Regarding `CN1CC(c2ccccc2)C2(SC(=S)N(Cc3ccco3)C2=O)C12C(=O)Nc1ccccc12` (centres undefined), the compound was called inactive.

As to `O=C(Nc1nc(-c2ccc3c(c2)OCO3)cs1)c1ccncc1`, the result was inactive.

With `CCCCOCCCNc1ncnc2c1[nH]c1ccccc12`, the result was inactive.

On to `COCC(C)n1c(-c2ccc3c(c2)NC(=O)CO3)csc1=Nc1ccc(OC(F)F)cc1` (centres undefined), for which the compound was classed as inactive.

Turning to `CC(C)CNS(=O)(=O)c1ccc(CCC(=O)N2CCN(Cc3ccc4c(c3)OCO4)CC2)cc1`, the result was inactive.

Regarding `Nc1c(S(=O)(=O)c2ccccc2)cnc2c(-c3ccc(F)cc3)cnn12`, the call was inactive.

As for `Cc1ccc(Cn2ncc3c(N4CCN(Cc5ccc(Cl)cc5)CC4)ncnc32)cc1`, the compound was called inactive.

On to `CC1CCCN(C(=O)c2ccc(S(=O)(=O)N3CCC(c4nc5ccccc5s4)CC3)cc2)C1` (centres undefined), for which the compound was called inactive.

Regarding `COc1ccccc1N1CCN(Cc2ccc(O)c3ncccc23)CC1`, the activity change, negative = inhibition was 166% [at 8 µM] (inactive).

As to `O=C(NCc1ccccc1)c1ccc(C(=O)NCc2ccccc2)cc1`, the compound was classed as inactive.

As for `C=CCN1C(=S)CC(c2ccccc2)=Nc2ccccc21`, the compound was called inactive.

Regarding `COc1ccc(-c2nnc(Nc3nc4c(OC)cccc4s3)o2)cc1`, the call was inactive.

Take `O=C(CNC(=O)c1cccc(-n2cccc2)c1)Nc1ccccc1Br`: the compound was called inactive.

In the case of `CCc1cc2c(NCc3ccco3)ncnc2s1`, the outcome was inactive.

Regarding `O=C(COC(=O)c1cccc(S(=O)(=O)N2CCOCC2)c1)NCc1ccccc1`, the result was inactive.

Take `COc1ccc(NC(=O)c2ccc(Cl)c(S(=O)(=O)N3CCc4ccccc4C3)c2)cn1`: the call was inactive.

Take `COc1ccccc1CN(C)C(=O)CN1CCN(C(=O)c2cccs2)CC1`: the compound was called inactive.

With `CC1(C)N=C(N)N=C(N)N1CCCCc1ccccc1`, the outcome was inactive.

With `CS(=O)(=O)N1CCN(c2ccccc2NC(=O)C(c2ccccc2)c2ccccc2)CC1`, the compound was called inactive.

Consider `COc1ccccc1S(=O)(=O)n1cc(Cc2ccccc2)c(N)n1`, for which the compound was called inactive.

In the case of `Cc1ccc(Cn2nnnc2CN2CCC(c3nc4ccc(Cl)cc4[nH]3)CC2)cc1`, the compound was called inactive.

Regarding `CC1CCN(S(=O)(=O)c2cc(C(=O)N3CCN(c4ccccc4)CC3)ccc2Br)CC1`, the outcome was inactive.

As to `CN1C(=O)C2(c3ccccc31)N(C)CC(c1ccccc1)C21SC(=S)N(Cc2ccco2)C1=O` (centres undefined), the compound was called inactive.

Take `O=C(c1cccc(S(=O)(=O)N2CCN(c3ccccc3)CC2)c1)N1CCCC(C(F)(F)F)C1` (centres undefined): the compound was called inactive.

For the compound `COc1ccc(/C=C/c2cc(-c3ccc(C)cc3)o[n+]2C)cc1`, the outcome was inactive.

`CC(C)(C)OC(=O)N1CCc2onc(-c3ccc(Br)cc3)c2C1=O`: the compound was classed as inactive.

On to `CC(CCc1ccco1)NC(=O)CCc1nnc2ccc(NCc3ccccc3Cl)nn12` (centres undefined), for which the result was inactive.

Turning to `COc1ccc2[nH]c3c(N4CCC(O)(c5cccc(C(F)(F)F)c5)CC4)ncnc3c2c1`, the compound was classed as inactive.

For `Nc1nonc1C(=O)NCCNCc1cc(Br)ccc1OCc1ccccc1F`, the compound was classed as inactive.

Regarding `Cc1cccc(C)c1NC(=O)N1CCN(c2nc3ccccc3s2)CC1`, the outcome was inactive.

As for `COc1cccc(CNc2nc(NCc3ccccc3OC)nc3ccsc23)c1`, the compound was called inactive.

In the case of `CCc1ccc(-c2nc(CN3CCC(C(=O)NCCc4ccc(OC)c(OC)c4)CC3)c(C)o2)cc1`, the compound was called inactive.

In the case of `COc1ccc(N2CCn3c2nc2c3c(=O)n(CCCc3ccccc3)c(=O)n2C)c(OC)c1`, the result was inactive.

For the compound `CC(=O)C1=C(C)NC(=S)NC1c1ccccc1` (centres undefined), the call was inactive.
